D2 ag-1: activates the human D2 dopamine receptor. P14416. 0.53% of 340,000 active. AID 485358. HEK293 T-REx D2 cells, calcium flux agonist mode. activation, % at 2 µM;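 active = activation over 3 SD above normal in the single-dose calcium agonist read, cut at about 30% in these data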; note: 0% is about no effect
Target sequence (P14416 whole entry, looked up): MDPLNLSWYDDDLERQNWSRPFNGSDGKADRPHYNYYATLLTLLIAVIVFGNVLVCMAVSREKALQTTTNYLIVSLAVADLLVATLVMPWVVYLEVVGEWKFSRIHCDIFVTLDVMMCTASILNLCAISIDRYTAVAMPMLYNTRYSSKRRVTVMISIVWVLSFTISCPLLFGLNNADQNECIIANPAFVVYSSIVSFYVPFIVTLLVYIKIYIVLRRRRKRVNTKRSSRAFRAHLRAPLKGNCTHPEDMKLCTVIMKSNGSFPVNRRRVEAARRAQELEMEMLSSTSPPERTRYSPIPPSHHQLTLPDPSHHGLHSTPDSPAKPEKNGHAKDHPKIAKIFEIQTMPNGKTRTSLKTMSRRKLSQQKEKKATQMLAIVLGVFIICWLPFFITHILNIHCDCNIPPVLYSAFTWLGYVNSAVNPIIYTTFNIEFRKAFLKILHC
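Agonism scored from kinetic calcium signal (1 read/sec, 180 s) following compound pin transfer, after a 10 s baseline. Cells: HEK293 Trex line expressing inducible D2 receptor coupled to calcium, dye-loaded after overnight culture at 30 C.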
D2 antag: antagonizes the human D2 dopamine receptor; P14416; HEK293 TREx D2 cells, calcium flux, dopamine EC80; inhibition, % at 10 µM; 2% of 340,000 active; in the data active = inhibition above about 30%; inactive = below that, where a call was filed; note: 0% is about no effect
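Tetracycline-induced HEK293 T-REx cells expressing D2 force-coupled to calcium signalling were dye-loaded, exposed to compound for 180 s, then challenged with an EC80 of dopamine; calcium flux was followed kinetically for a further 180 s.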
D2 ag-2: activates the human D2 dopamine receptor; P14416; DiscoveRx PathHunter D2 beta-arrestin, luminescence, 90 min; 100% = 57 uM dopamine signal; activation, % (no concentration beside the values); 0.084% of 360,000 active; AID 624465; in the data active = activation above about 40%; inconclusive = between about 15% and that limit
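DiscoveRx PathHunter D2 beta-arrestin cells (2,100/well) attached overnight, then compound-stimulated 90 min at 37 C in HBSS/10 mM HEPES/0.1% Tween-20 buffer; beta-galactosidase complementation read by luminescence after 1 h at ambient temperature. Dopamine 57 uM final (EC100) as control.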
D2 PAM-1: positive allosteric modulators of human D2 dopamine receptor | HEK293 T-REx D2, calcium flux, EC20 dopamine potentiation | potentiation, % at 10 µM | 0.34% of 340,000 active | P14416;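 active = potentiation over 3 SD above the plate norm, cut at about 30% in these data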; note: 0% is about no effect
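Potentiation of an EC20 dopamine calcium response measured kinetically over 180 s, after a preceding 180 s compound-only read flagging agonists. Cells: inducible Hek293 Trex D2 line, 4000/well, cultured overnight at 30 C before dye loading.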
D2 PAM-2: human D2 receptor positive allosteric modulation; P14416; AID 624464; 0.23% of 360,000 active; DiscoveRx D2 beta-arrestin cells, luminescence, 90 min; 100% = 57 uM dopamine signal; potentiation, % (test concentration not listed); in the data active = potentiation above about 50%; inconclusive = mostly about 30% to 49%
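PathHunter D2 cells, attached overnight at 37 deg C, received compound in DMSO plus dopamine at EC20 (50 nM final) for 90 min at 37 deg C. Beta-arrestin recruitment was read as luminescence after 1 h with detection reagent at ambient temperature.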
* marks the source's active call; other numbers are inactive results. Sampled rows, rich in hits. Any-hit rate of the full collection: about 2.4%.

What do the screens show for `CC1CCCN(S(=O)(=O)c2ccc(C(=O)Nc3nnc(-c4ccccn4)o3)cc2)C1` (configuration not stated)?
D2 ag-1: 0.1; D2 antag: 34.6*; D2 ag-2: 2.4; D2 PAM-1: 10.3; D2 PAM-2: -7.7

How did CC1CN(C(=O)/C(C#N)=C2\N=C(NC(=O)c3ccccc3Cl)c3ccccc32)CC(C)O1 (configuration not stated) do in these assays?
D2 ag-1: -0.1; D2 antag: 58.9*; D2 PAM-1: 2.0

How did O=C(c1ccc(Cl)cc1)N1CCN(c2cccc3[nH]ccc23)CC1 do in these assays?
D2 ag-1: 5.9; D2 antag: 8.6; D2 ag-2: -4.2; D2 PAM-1: 1.8; D2 PAM-2: -5.8

Results for COc1ccc(NC(=O)CSc2nc(-c3ccccc3)nc3c2Cc2c(CO)cnc(C)c2O3)cc1Cl ?
D2 ag-1: 0.2; D2 PAM-1: 1.6

Results for Fc1ccccc1N1CCN(C2CCCN(Cc3cccc(C(F)(F)F)c3)C2)CC1 (configuration not stated) ?
D2 ag-1: 28.5; D2 antag: 55.4*; D2 ag-2: 13.6; D2 PAM-1: -13.9; D2 PAM-2: -5.6

How did COc1ccc2c(c1)C(C)CC(C)(C)N2C(=O)CSc1nc2ccccc2s1 (configuration not stated) do in these assays?
D2 ag-1: -0.4; D2 antag: 14.3; D2 ag-2: -4.1; D2 PAM-1: -6.3; D2 PAM-2: 17.2

How did O=C(Nc1cccc(F)c1)Nc1cnccn1 do in these assays?
D2 ag-1: 1.3; D2 antag: -13.2; D2 ag-2: 1.0; D2 PAM-1: 10.6; D2 PAM-2: -9.5

How did COc1ccc(CCNC(=O)c2[nH]c(C)c(C(C)=O)c2C)cc1OC do in these assays?
D2 ag-1: -1.2; D2 antag: 37.7*; D2 ag-2: -0.2; D2 PAM-1: 1.3; D2 PAM-2: -13.7

What do the screens show for `O=C(CC(c1ccccc1)c1cc(Br)ccc1O)NCCN1CCOCC1` (configuration not stated)?
D2 ag-1: -2.6; D2 antag: 77.0*; D2 ag-2: -1.9; D2 PAM-1: 7.6; D2 PAM-2: -32.3

Results for CN(CC(=O)Nc1cccc(F)c1)CC(=O)Nc1cccc(S(=O)(=O)N2CCCCCC2)c1 ?
D2 ag-1: 0.3; D2 antag: -11.7; D2 ag-2: -2.7; D2 PAM-1: -4.9; D2 PAM-2: -12.4

What do the screens show for `CCc1ccc2oc(=O)cc(CN3CCN(Cc4ccccc4)CC3)c2c1`?
D2 ag-1: -0.1; D2 antag: 38.6*; D2 ag-2: -4.1; D2 PAM-1: -20.9; D2 PAM-2: -25.4

How did CC(C)Cn1c(N)c(C(=O)COC(=O)c2c(F)cccc2F)c(=O)n(C)c1=O do in these assays?
D2 ag-1: 3.8; D2 antag: 45.2*; D2 ag-2: -6.3; D2 PAM-1: -2.7; D2 PAM-2: 3.6

How did COc1ccc(Nc2oc(-c3cccs3)nc2C#N)cc1 do in these assays?
D2 ag-1: 0.4; D2 antag: -8.0; D2 ag-2: 8.1; D2 PAM-1: 10.8; D2 PAM-2: 62.0*

Results for CCOC(=O)c1cccc(NC(=O)c2nn(-c3ccc(OC)cc3)c(=O)c3c2c2ccccc2n3C)c1 ?
D2 ag-1: -0.4; D2 PAM-1: 1.0

What do the screens show for `CCOc1ccccc1CNC(=O)CCn1cccn1`?
D2 ag-1: 0.8; D2 PAM-1: 4.1

Results for CCCCCCn1c(=O)c(Cc2ccccc2)c(O)c2ccccc21 ?
D2 ag-1: -0.4; D2 antag: -5.0; D2 ag-2: -7.1; D2 PAM-1: 3.6; D2 PAM-2: -4.5

How did N#Cc1ccc(Nc2ccccc2)c(N)c1 do in these assays?
D2 ag-1: 0.8; D2 antag: 30.9*; D2 ag-2: -4.3; D2 PAM-1: -14.0; D2 PAM-2: -10.4

How did COc1ccc2c(c1)c1c(c(=O)n(-c3cccc(Cl)c3)c(=O)n1C)n2C do in these assays?
D2 PAM-1: -2.8

How did O=C1NC(Cc2ccccc2)c2nc3ccccc3c(=O)n2-c2cc(Cl)ccc21 (configuration not stated) do in these assays?
D2 ag-1: -0.9; D2 antag: -8.2; D2 PAM-1: -2.3

Results for CCC(=O)N1CCc2cc(S(=O)(=O)NCCC(=O)N3CCN(c4ccccc4)CC3)ccc21 ?
D2 ag-1: 5.4; D2 antag: 34.3*; D2 ag-2: 7.8; D2 PAM-1: -4.3; D2 PAM-2: -3.8

Results for CC1=Nn2c(nc3sc4c(c3c2=O)CCCC4)SC1 ?
D2 ag-1: -0.3; D2 antag: 54.8*; D2 ag-2: -6.3; D2 PAM-1: 5.1; D2 PAM-2: 0.9

Results for CCOCCCNC(=O)C1CCN(c2nc3ccc(C)cc3[nH]2)CC1 ?
D2 ag-1: 0.1; D2 PAM-1: 12.3

Results for O=c1[nH]c(CN2CCN(C/C=C/c3ccccc3)CC2)nc2ccccc12 ?
D2 ag-1: 29.0; D2 antag: 63.4*; D2 ag-2: -0.2; D2 PAM-1: -26.5; D2 PAM-2: -23.9

What do the screens show for `CCCn1nnnc1NCc1ccc(SC)cc1`?
D2 ag-1: -1.4; D2 antag: 36.9*; D2 ag-2: -1.0; D2 PAM-1: 5.6; D2 PAM-2: -1.0

What do the screens show for `Cc1ccc(Cl)cc1N(C)C(=O)c1noc2c1CCCCC2`?
D2 ag-1: -2.2; D2 PAM-1: 3.6

Results for Cn1[nH]cc(C=NC(N)=O)c1=O ?
D2 ag-2: -1.7; D2 PAM-2: -11.5

What do the screens show for `CC(=O)c1ccc(OCCCC(=O)Nc2cc(S(=O)(=O)N(C)C)ccc2C)cc1`?
D2 ag-1: 1.4; D2 antag: 19.4; D2 ag-2: -4.1; D2 PAM-1: -17.1; D2 PAM-2: -30.9

What do the screens show for `COC(=O)c1ccc(NC(=O)Cn2nc(C(=O)Nc3ccc(C)cc3)ccc2=O)cc1`?
D2 ag-1: -0.7; D2 antag: 30.0*; D2 ag-2: -3.7; D2 PAM-1: -1.5; D2 PAM-2: -1.8

What do the screens show for `CC(C)NC(=O)/C(C#N)=C\c1ccc(N(C)C)o1`?
D2 ag-1: 0.8; D2 antag: 40.3*; D2 ag-2: -10.5; D2 PAM-1: 0.7; D2 PAM-2: -11.2

How did CCOC(=O)c1c(S(=O)(=O)N2CCC(C(=O)Nc3ccc(OCC)cc3)CC2)c(C)n(C)c1C do in these assays?
D2 ag-1: 0.1; D2 PAM-1: 19.6

How did CCOC1OC(=O)C(Cl)=C1Nc1ccc(C)cc1 (configuration not stated) do in these assays?
D2 ag-1: -1.4; D2 antag: 2.5; D2 ag-2: -1.7; D2 PAM-1: -0.5; D2 PAM-2: -7.4

Results for Brc1ccc(C2Nc3cccc4cccc(c34)N2)o1 ?
D2 ag-1: 0.1; D2 antag: -8.4; D2 ag-2: 8.0; D2 PAM-1: 4.1; D2 PAM-2: 61.3*

Bioassay records: PubChem, National Center for Advancing Translational Sciences (NCATS)
